Assay results: ChEMBL document CHEMBL3988442, “University of Dundee, Small-Polar-MMV Screening Library” (2021)

tested on: Trypanosoma cruzi; test: Trypanosoma cruzi phosphomannomutase and mannose-1-phosphate guanylyltransferase assay; type: functional; set-up: scale not given: direction of the effect not stated beside the values; conditions: 10 µM

Compound	Percent Effect [%]
Cc1cnn(CC2CCCN2C(=O)c2cccnc2N(C)C)c1 (centres undefined)	1.42
CC(NC(=O)NCc1cccc(Cl)c1)(C(=O)O)c1ccco1 (centres undefined)	5.32
CC(C)c1nc(C2CCCN(C(=O)c3ccnc(N(C)C)c3)C2)no1 (centres undefined)	-3.62
Cc1cnc(CN2CCCC(c3cc(C(N)=O)[nH]n3)C2)cn1 (centres undefined)	-3.01

target: T1, Arginase-2, mitochondrial (Homo sapiens) (UniProt P78540); test: in vitro enzyme assay to detect the production of urea directly proportional to the activity of Arginase II; type: functional; set-up: scale not given: in the data most compounds retested in dose-response had high values; conditions: 30 µM
T1 sequence (whole entry): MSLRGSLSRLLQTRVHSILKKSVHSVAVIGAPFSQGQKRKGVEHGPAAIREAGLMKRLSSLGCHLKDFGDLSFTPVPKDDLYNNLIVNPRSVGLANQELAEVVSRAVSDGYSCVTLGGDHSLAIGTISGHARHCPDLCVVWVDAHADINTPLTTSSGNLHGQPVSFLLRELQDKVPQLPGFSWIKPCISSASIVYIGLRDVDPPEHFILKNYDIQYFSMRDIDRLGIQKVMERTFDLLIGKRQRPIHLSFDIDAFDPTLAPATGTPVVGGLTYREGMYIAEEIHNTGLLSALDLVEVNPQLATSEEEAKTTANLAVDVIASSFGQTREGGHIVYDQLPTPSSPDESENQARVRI

Compound	Percent Effect [%]
CN1CCN(C(=O)Cn2ccc3c(Cl)cccc32)CC1	4.87
Cc1cc(F)c(C(C(=O)O)N2CCN(Cc3ccccn3)CC2)cc1Cl (centres undefined)	5.95
CC(=O)N1CCN(C(=O)Cn2ccc3c(Cl)cccc32)CC1	2.7
Fc1ccc(CNCc2nnc3n2CC(C(F)(F)F)CC3)cc1 (centres undefined)	-13.5
Cc1nsc(N2CCCN(C(=O)NCc3cc(C)on3)CC2)n1	8.11
CN(Cc1cccnc1)C1CC2(CCN(Cc3cccnc3)CC2)C1	-12.4
CCC(C(=O)NCc1cccnc1)N(c1cccc(C)c1)S(C)(=O)=O (centres undefined)	-0.54
Cc1nc(NCC2CC2)nc2c1COCC21CCN(C(=O)NC(C)C)C1 (centres undefined)	7.03
O=C(O)C(c1ccc(Cl)c(F)c1)N1CCN(Cc2ccccn2)CC1 (centres undefined)	5.95
CN(C)c1ncccc1CNC(=O)N(Cc1ccccc1F)C1CC1	8.11
COc1cccc(C(=O)N2C[C@@H](C(=O)O)[C@H](c3ccccc3C)C2)c1	5.95
Cc1nn(C)cc1C(=O)N1CCCC(c2nccn2Cc2cscn2)C1 (centres undefined)	-12.4
CN(Cc1ccncc1)C1CC2(CCN(Cc3ccccn3)CC2)C1	5.95
O=C(COC1CCCC1)N1CCCC1c1noc(C2CC2)n1 (centres undefined)	5.95
CC(C)(C)OC(=O)Cn1cccc(S(=O)(=O)N2CCCCCC2)c1=O	5.95
